Source: PubChem BioAssay (NCATS)
Records with an inconclusive call do not appear. Values without a mark were called inactive. Active and inactive are the calls of the source. Calls come from the whole dose curve; as a rule, active = well fitted inhibition curve with a large enough effect; inconclusive = small, poorly fitted or top-dose-only effect; inactive = no such curve, though single readings can be large or run the other way.

test: qHTS Screen of the MIPE 4.0 Collection Against Ewings Sarcoma (RDES) (AID 1259252); settings: RD-ES Ewing sarcoma viability, CellTiter-Glo, 48 h; series mostly up to 45.8 µM; viability (percent of control): at the top concentration; note: nearly all actives have a fitted effect of over 35% in size;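 for viability (percent of control): 100% = DMSO-treated cells and 0% = medium-only wells without cells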
Procedure, shortened: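 Log-phase cells in RPMI with 5% FBS attached for 4 h, then received compounds as a titration for 48 h at 37C, 5% CO2. Viability was read by CellTiter-Glo luminescence and normalized to DMSO and no-cell wells.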
Potency is the fitted concentration of half-maximal effect.

Compound	viability (percent of control)	Potency
N=C(N)c1ccc2cc(OC(=O)c3ccc(N=C(N)N)cc3)ccc2c1	108%	
CNC[C@H](O)c1ccc(O)c(O)c1		42.9 µM (active)
O=C(NOCC1CC1)c1ccc(F)c(F)c1Nc1ccc(I)cc1Cl		20.9 µM (active)
CCC[C@@H]1C[C@@H](C(=O)N[C@@H]([C@H]2O[C@H](SC)[C@H](O)[C@@H](O)[C@H]2O)[C@@H](C)O)N(C)C1	115%	
CN(C)C(=O)COC(=O)Cc1ccc(OC(=O)c2ccc(N=C(N)N)cc2)cc1		16.6 µM (active)
CC1(C)NC(=O)N(c2ccc([N+](=O)[O-])c(C(F)(F)F)c2)C1=O	107%	
CCCCN(CCCC)CCC(O)c1cc2c(Cl)cc(Cl)cc2c2cc(C(F)(F)F)ccc12 (centres undefined)	116%	
COc1ccc(C2(C#N)CCC(C(=O)O)CC2)cc1OC1CCCC1 (centres undefined)	101%	
NC(=NCc1ccccc1)NC(=O)c1nc(Cl)c(N)nc1N		16.6 µM (active)
Cn1c(NCCN(CCO)CCCc2ccc([N+](=O)[O-])cc2)cc(=O)n(C)c1=O		20.9 µM (active)
CC(=O)N1CCN(c2ccc(OC[C@H]3CO[C@](Cn4ccnc4)(c4ccc(Cl)cc4Cl)O3)cc2)CC1		16.6 µM (active)
COc1cc2nc(N3CCN(C(=O)C4CCCO4)CC3)nc(N)c2cc1OC (centres undefined)	101%	
O=c1c(O)c(-c2ccc(O)cc2O)oc2cc(O)cc(O)c12	131%	
O=C(CCc1ccc(O)cc1)c1c(O)cc(O)cc1O		0.166 µM (active)
CC(=O)O[C@H]1C(=O)[C@@]2(C)C([C@H](OC(=O)c3ccccc3)[C@]3(O)C[C@H](OC(=O)[C@H](O)[C@@H](NC(=O)c4ccccc4)c4ccccc4)C(C)=C1C3(C)C)[C@]1(OC(C)=O)CO[C@@H]1C[C@@H]2O (some centres undefined)	25.2%	
Cc1ccc(Nc2nccc(N(C)c3ccc4c(C)n(C)nc4c3)n2)cc1S(N)(=O)=O		11.8 µM (active)
NCCCCNCCCN	91%	

Compound	viability (percent of control)	Potency
CCCc1cc(=O)[nH]c(=S)[nH]1	97%	
Cc1cccc(CN2CCN(C(c3ccccc3)c3ccc(Cl)cc3)CC2)c1 (centres undefined)		20.9 µM (active)
N[C@@H](Cc1cc(I)c(Oc2cc(I)c(O)c(I)c2)c(I)c1)C(=O)O	125%	
COC(=O)N[C@H](C(=O)N[C@@H](Cc1ccccc1)[C@@H](O)CN(Cc1ccc(-c2ccccn2)cc1)NC(=O)[C@@H](NC(=O)OC)C(C)(C)C)C(C)(C)C	103%	
Cc1ccc(S(=O)(=O)NC(=O)NN2CC3CCCC3C2)cc1 (centres undefined)		18.7 µM (active)
CN(c1nccc(=O)[nH]1)C1CCN(c2nc3ccccc3n2Cc2ccc(F)cc2)CC1		13.2 µM (active)
Cc1cc2cc3c(C)cc(=O)oc3c(C)c2o1		7.43 µM (active)
COc1c2occc2cc2ccc(=O)oc12	125%	
Nc1ncn([C@H]2C[C@H](O)[C@@H](CO)O2)c(=O)n1		0.418 µM (active)
COC(=O)C1=C(C)NC(C)=C(C(=O)OC(C)C)C1c1cccc2nonc12 (centres undefined)		23.5 µM (active)
CCCCCCCCOc1ccccc1C(=O)Nc1ccc(C(=O)OCC[N+](C)(CC)CC)cc1	98.7%	
CS(=O)(=O)OCCCCOS(C)(=O)=O	128%	
Nc1ccc(S(N)(=O)=O)cc1	95.4%	
O=C1NC(=O)C(c2ccccc2[N+](=O)[O-])=C1Nc1ccc(O)c(Cl)c1		20.9 µM (active)
OC(CN1CCN(c2cccc(Cl)c2)CC1)C(c1ccccc1)c1ccccc1 (centres undefined)	106%	
COc1cc2c(N3CCN(C(=O)Nc4ccc(OC(C)C)cc4)CC3)ncnc2cc1OCCCN1CCCCC1		26.4 µM (active)
CC(=O)NC[C@H]1CN(c2ccc(N3CCOCC3)c(F)c2)C(=O)O1	108%	
